According to PubChem BioAssay (NCI):
About 83,000 compounds went through this panel and 20% of them were active in at least one assay; those are over-represented in the sample as a whole.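 Step 1: grow cells in 96-well plates. Step 2: add test compound at a single concentration. Step 3: incubate 48 h. Step 4: record percent growth.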 Unmarked numbers belong to inactive results. The source made the active and inactive calls. The calls were made as follows: active = growth percent below 10; inactive = the rest.

Experiments:
Assay in all cases: NCI-60 one-dose screen, 48 h (100 = growth as untreated, 0 = no growth, -100 = all killed)
Conditions in all cases: 10 µM unless noted
[1] = test system: SR leukemia
[2] = test system: RPMI-8226 leukemia
[3] = test system: OVCAR-8 ovarian
[4] = test system: OVCAR-5 ovarian
[5] = test system: OVCAR-4 ovarian
[6] = test system: SK-OV-3 ovarian
[7] = test system: IGROV1 ovarian
[8] = test system: OVCAR-3 ovarian
[9] = test system: HS 578T breast
[10] = test system: NCI/ADR-RES ovarian
[11] = test system: T-47D breast
[12] = test system: BT-549 breast
[13] = test system: MDA-MB-435 melanoma
[14] = test system: SW-620 colon
[15] = test system: MCF7 breast
[16] = test system: HCT-116 colon
[17] = test system: HCC-2998 colon
[18] = test system: KM12 colon

| SMILES | growth [1] | growth [2] | growth [3] [%] | growth [4] [%] | growth [5] [%] | growth [6] [%] | growth [7] | growth [8] | growth [9] [%] | growth [10] | growth [11] | growth [12] | growth [13] | growth [14] | growth [15] | growth [16] | growth [17] | growth [18] [%] |
| --- | --- | --- | --- | --- | --- | --- | --- | --- | --- | --- | --- | --- | --- | --- | --- | --- | --- | --- |
| COc1cc(-c2cc3ncccc3c3[nH]c(=O)c4cccnc4c23)cc(OC)c1OC | 20% | 6.32% (active) | 35.9 | 45.4 | 58.1 | 11.2 | 50.1% | 33.6% | 10.6 | 22.1% | 37.5% | 49.1% | -26.2% (active) | 32.9% | 17.3% | 17.8% | 48.5% | 30.7 |
| C#CCn1c2c(c3ccccc31)C[C@]1(C)[C@H]3CC[C@@H]4[C@@H]5C(=CCC[C@H]5C(=C)C)CC[C@@]4(C)[C@]3(C)CC[C@H]1C2(C)C | 82.7% | 106% | 105 | 101 | 100 | 108 | 98.4% | 108% | 93.8 | 106% | 106% | 100% | 102% | 98.2% | 95.7% | 101% | 102% | 102 |
| Cc1cc(N2CCCCC2)nc(N(CCCNc2ccnc3cc(Cl)ccc23)Cc2ccco2)n1 | -20.6% (active) | -35.3% (active) | 42.5 | 41.5 | 39.8 | 57.4 | 4.05% (active) | 21% | 61.3 | 4.38% (active) | 26.9% | 27.3% | -9.54% (active) | 9.49% (active) | 11.7% | – | 54.7% | 28.9 |
| COC(=O)[C@]12CC[C@@H](C)[C@H](C)[C@@H]1C1=CC[C@@H]3[C@@]4(C)C=C(O)C(=O)C(C)=C4CC[C@@]3(C)[C@]1(C)CC2 | 20.4% | 1.56% (active) | 37.9 | 64.5 | 37.8 | 61.7 | 53.6% | 28.5% | 33.2 | 38.8% | 5.51% (active) | 69.1% | 49% | 27.9% | 17.2% | – | 9.96% (active) | 30.3 |
| Cn1cc(-c2csc(-c3cn(CCNC(=O)OC(C)(C)C)c4ccc(F)cc34)n2)c2cccnc21 | 65.3% | 34.4% | 37.9 | 95.3 | 43.8 | 96.6 | 49.4% | 75.5% | 84.3 | 43.8% | 1.12% (active) | 65.4% | 77.6% | – | 47.3% | 82.6% | 93.5% | 52.7 |
| C=C1C(=O)O[C@H]2[C@H]1CC/C(COC(=O)NCCc1c[nH]c3ccccc13)=C\CC[C@@]1(C)O[C@@H]21 | 0.79% (active) | -25.7% (active) | 36.4 | 56.6 | 38.4 | 89.1 | -16.6% (active) | -65.6% (active) | 81 | 65.9% | -36.9% (active) | -12.9% (active) | 42% | – | 6.64% (active) | -89.1% (active) | 94.7% | 89.6 |
| Cc1nnc2nc(N)[nH]n2c1=O | 78.9% | 106% | 98.8 | 117 | 99.4 | 112 | 103% | 104% | 112 | 99.7% | 96.1% | 99.6% | 113% | – | 97.9% | 101% | 102% | 96 |
| N#C/C(=C\c1ccc(-c2ccccc2)o1)c1nc(-c2ccco2)cs1 | 103% | 49.6% | 96.9 | 53.8 | 11 | 97.2 | 43.1% | 78.7% | 95.7 | 95.5% | -26% (active) | 94.6% | 99.2% | 99.2% | – | 87% | 32.1% | 48.1 |
